Data published in PubChem BioAssay (Tox21).
Records with an inconclusive call do not appear. The source made the active and inactive calls. Unless noted, the call rests on the fitted dose curve; in most records, active means well fitted curve in the direction sought with a large enough effect in the repeat runs; inconclusive means weak or mixed curves; inactive means no such curve, though single readings can be large; an effect the other way counts as inactive or inconclusive.

Columns and labels:
[1] = qHTS assay to identify aromatase inhibitors - cell viability counter screen (AID 743084);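 further: cells stimulated with testosterone during compound exposure; nearly all actives have a fitted effect of over 55% in size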
[2] = biological target: Aryl hydrocarbon receptor (Homo sapiens) (UniProt P35869); experiment: qHTS assay to identify small molecule that activate the aryl hydrocarbon receptor (AhR) signaling pathway (AID 743085);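 further: HG2L7.5c1 human HepG2 liver cells with stably integrated DRE-driven firefly reporter; series mostly up to about 70 µM; nearly all actives have a fitted effect of over 15% in size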
Sequence of Aryl hydrocarbon receptor (Homo sapiens) (P35869 whole entry, looked up): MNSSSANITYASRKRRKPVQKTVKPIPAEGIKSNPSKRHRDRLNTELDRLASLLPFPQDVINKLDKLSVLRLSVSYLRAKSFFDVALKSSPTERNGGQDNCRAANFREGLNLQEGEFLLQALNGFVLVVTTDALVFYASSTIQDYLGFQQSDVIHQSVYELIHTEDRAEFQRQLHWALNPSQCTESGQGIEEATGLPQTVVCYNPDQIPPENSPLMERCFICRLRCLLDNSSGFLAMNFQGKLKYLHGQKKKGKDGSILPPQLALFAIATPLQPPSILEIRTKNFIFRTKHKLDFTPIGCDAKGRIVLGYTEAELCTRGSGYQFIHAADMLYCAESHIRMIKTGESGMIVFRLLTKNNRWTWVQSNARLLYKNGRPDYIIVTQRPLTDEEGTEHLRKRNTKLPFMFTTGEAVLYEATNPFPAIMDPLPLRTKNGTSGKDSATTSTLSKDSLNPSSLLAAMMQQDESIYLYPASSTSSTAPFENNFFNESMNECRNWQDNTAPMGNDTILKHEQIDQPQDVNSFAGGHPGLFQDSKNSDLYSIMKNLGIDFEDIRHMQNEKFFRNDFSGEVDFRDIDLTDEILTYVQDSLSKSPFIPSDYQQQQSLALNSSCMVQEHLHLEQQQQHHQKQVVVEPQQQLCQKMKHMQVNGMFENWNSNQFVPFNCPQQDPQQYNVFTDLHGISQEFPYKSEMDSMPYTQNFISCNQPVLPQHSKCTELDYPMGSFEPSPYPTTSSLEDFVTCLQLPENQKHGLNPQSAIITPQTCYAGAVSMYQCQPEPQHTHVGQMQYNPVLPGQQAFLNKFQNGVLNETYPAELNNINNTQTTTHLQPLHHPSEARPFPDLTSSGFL
Procedure, shortened: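 A multiplexed format paired cell viability (CellTiter-Fluor fluorescence) with AhR-dependent luciferase output (ONE-Glo luminescence) in the same wells of HepG2 DRE-luc cells after 24 h compound exposure at 37C.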

[3] = qHTS assay to identify small molecule that activate the aryl hydrocarbon receptor (AhR) signaling pathway - cell viability counter screen (AID 743086);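 further: HepG2 liver cells carrying the AhR DRE luciferase reporter; series mostly up to about 70 µM; nearly all actives have a fitted effect of over 45% in size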
Procedure, shortened: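 Cytotoxicity counter screen: CellTiter-Fluor signal (30 min, 37 C) in 4000 HepG2 cells/well carrying the DRE-luciferase reporter, following 24 h compound exposure at 37 C.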

[4] = qHTS assay to identify small molecule antagonists of the peroxisome proliferator-activated receptor gamma (PPARg) signaling pathway - cell viability counter screen (AID 743194); further: nearly all actives have a fitted effect of over 55% in size
Procedure, shortened: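 Viability was measured as CellTiter-Glo luminescence in GeneBLAzer PPARg UAS-bla HEK293H cells. These cells had been exposed 17 h at 37 C to compounds together with rosiglitazone at 50 nM final, with the beta-lactamase readout taken in the same wells.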

[5] = qHTS assay for small molecule agonists of the antioxidant response element (ARE) signaling pathway (AID 743202; active means well fitted activation curve with a large enough effect in the signal ratio in the repeat runs, not every such curve was filed as active; the % refers to the signal ratio)
Procedure, shortened: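 After 16 hours of compound treatment at 37 C, HepG2 cells with a stably integrated ARE-driven beta-lactamase reporter were loaded 2 hours at room temperature with LiveBLAzer B/G FRET substrate and fluorescence intensity measured.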

[6] = qHTS assay for small molecule agonists of the antioxidant response element (ARE) signaling pathway - cell viability counter screen (AID 743203; calls by dose curve; further: nearly all actives have a fitted effect of over 55% in size)
Procedure, shortened: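 Luminescence read-out (CellTiter-Glo, 30 min at room temperature) measured cell viability in the same wells as the ARE beta-lactamase reporter. HepG2 ARE-bla cells were treated with compounds for 16 hrs at 37C/5% CO2.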

[7] = qHTS assay for small molecule activators of the heat shock response signaling pathway - cell viability counter screen (AID 743209); further: nearly all actives have a fitted effect of over 50% in size
Procedure, shortened: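 HSE-bla HeLa; 1500 cells/well; overnight 37 C, 5% CO2; compound 5 h 37 C; LiveBLAzer B/G substrate 2.5 h RT; CellTiter-Glo 30 min RT; luminescence.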

[8] = qHTS assay for small molecule activators of the heat shock response signaling pathway (AID 743210; active means well fitted activation curve with a large enough effect in the signal ratio in the repeat runs, with a control signal flat, not every such curve was filed as active; the % refers to the signal ratio; further: series mostly up to about 63 µM)
Procedure, shortened: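 Compound exposure lasted 5 h at 37 C in HeLa cells carrying a heat-shock-element-driven beta-lactamase reporter. Read-out: fluorescence intensity after 2.5 h room-temperature loading with LiveBLAzer B/G FRET substrate.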

[9] = qHTS assay to identify small molecule agonists of the peroxisome proliferator-activated receptor delta (PPARd) signaling pathway - cell viability counter screen (AID 743211); further: nearly all actives have a fitted effect of over 55% in size
Procedure, shortened: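 Tox21 library compounds, delivered in DMSO, were incubated 17 h with PPARd-bla HEK293H cells; cytotoxicity was taken from CellTiter-Glo luminescence read 30 min after reagent addition.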

[10] = biological target: Peroxisome proliferator-activated receptor delta (Homo sapiens) (UniProt Q03181); experiment: qHTS assay to identify small molecule agonists of the peroxisome proliferator-activated receptor delta (PPARd) signaling pathway (AID 743212; calls by dose curve)
Sequence of Peroxisome proliferator-activated receptor delta (Homo sapiens) (Q03181 whole entry, looked up): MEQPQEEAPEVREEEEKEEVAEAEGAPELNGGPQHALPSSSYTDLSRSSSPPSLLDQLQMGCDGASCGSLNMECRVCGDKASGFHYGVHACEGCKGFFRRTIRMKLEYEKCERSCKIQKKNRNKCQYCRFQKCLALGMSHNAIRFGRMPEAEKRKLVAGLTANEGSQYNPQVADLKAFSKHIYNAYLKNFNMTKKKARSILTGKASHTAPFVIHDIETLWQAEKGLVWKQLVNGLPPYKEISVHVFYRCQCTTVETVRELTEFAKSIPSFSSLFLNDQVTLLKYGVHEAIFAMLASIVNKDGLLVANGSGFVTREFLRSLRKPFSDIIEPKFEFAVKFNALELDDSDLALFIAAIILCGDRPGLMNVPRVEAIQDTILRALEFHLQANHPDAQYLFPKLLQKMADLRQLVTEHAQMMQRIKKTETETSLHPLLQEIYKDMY
Procedure, shortened: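 Beta-lactamase reporter readout: a ratiometric FRET signal from the LiveBLAzer substrate after 2 h at room temperature. Compound exposure at 37 °C in PPARδ-bla HEK293H cells driven by an upstream activator sequence.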

[11] = qHTS assay to identify small molecule antagonists of the peroxisome proliferator-activated receptor delta (PPARd) signaling pathway - cell viability counter screen (AID 743213); further: nearly all actives have a fitted effect of over 50% in size
Procedure, shortened: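 Same-well viability: cells pre-incubated 5 h, dosed with compound plus 300 nM L165041, kept 17 h at 37 C, FRET substrate 2 h RT, then CellTiter-Glo 30 min RT and luminescence.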

[12] = biological target: Peroxisome proliferator-activated receptor delta (Homo sapiens) (UniProt Q03181); experiment: qHTS assay to identify small molecule antagonists of the peroxisome proliferator-activated receptor delta (PPARd) signaling pathway (AID 743215; active means well fitted inhibition curve with a large enough effect in the signal ratio in the repeat runs, not every such curve was filed as active; the % refers to the signal ratio;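 further: cells stimulated with agonist L165041 at 300 nM final during compound exposure; series mostly up to about 62 µM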)
Procedure, shortened: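 HEK293H GeneBLAzer PPARd UAS-bla reporter cells; cpd + L165041 300 nM final, 17 h 37 C; LiveBLAzer B/G FRET substrate 2 h RT; fluorescence intensity read-out. Antagonist mode.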

[13] = biological target: Bile acid receptor (Homo sapiens) (UniProt Q96RI1); experiment: qHTS assay to identify small molecule antagonists of the farnesoid-X-receptor (FXR) signaling pathway (AID 743217; active means well fitted inhibition curve with a large enough effect in the signal ratio in the repeat runs, not every such curve was filed as active; the % refers to the signal ratio)
Sequence of Bile acid receptor (Homo sapiens) (Q96RI1 whole entry, looked up): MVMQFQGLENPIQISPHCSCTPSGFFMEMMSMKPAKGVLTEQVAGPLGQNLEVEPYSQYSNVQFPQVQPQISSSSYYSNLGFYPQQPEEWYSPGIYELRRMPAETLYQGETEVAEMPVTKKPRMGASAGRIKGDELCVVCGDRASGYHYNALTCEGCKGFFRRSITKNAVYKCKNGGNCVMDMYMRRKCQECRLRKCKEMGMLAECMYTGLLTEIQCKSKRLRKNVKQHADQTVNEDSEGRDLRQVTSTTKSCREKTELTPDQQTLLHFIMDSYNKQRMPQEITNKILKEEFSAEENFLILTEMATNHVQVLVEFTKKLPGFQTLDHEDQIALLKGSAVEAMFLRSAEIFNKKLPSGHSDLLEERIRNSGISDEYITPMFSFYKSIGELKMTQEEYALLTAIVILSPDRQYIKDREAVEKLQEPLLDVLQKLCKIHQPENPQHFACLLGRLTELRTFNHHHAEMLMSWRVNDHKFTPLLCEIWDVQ
Procedure, shortened: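 Read-out: beta-lactamase FRET fluorescence (LiveBLAzer B/G substrate, 2 h, room temperature) in GeneBLAzer FXR-UAS-bla HEK 293T cells. Compounds were co-dosed with 50 uM chenodeoxycholic acid (final) and incubated 16 h at 37 °C.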

[14] = qHTS assay to identify small molecule agonists of the farnesoid-X-receptor (FXR) signaling pathway - cell viability counter screen (AID 743218); further: nearly all actives have a fitted effect of over 45% in size
Procedure, shortened: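 Luminescence from CellTiter-Glo, read after 30 min at RT, reports viability of GeneBLAzer FXR-UAS-bla HEK 293T cells treated 16 h with compounds in the wells used for the beta-lactamase reporter.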

[15] = qHTS assay to identify small molecule antagonists of the farnesoid-X-receptor (FXR) signaling pathway - cell viability counter screen (AID 743221; active means well fitted cell-killing curve with a large enough effect in the repeat runs, not every such curve was filed as active; further: nearly all actives have a fitted effect of over 50% in size)
Procedure, shortened: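 Cytotoxicity is taken from ATP luminescence (CellTiter-Glo, 30 min, room temperature) in FXR-bla HEK 293T cells previously incubated 16 h at 37 C with compound and chenodeoxycholic acid at 50 uM final.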

[16] = biological target: Vitamin D3 receptor (Homo sapiens) (UniProt P11473); experiment: qHTS assay to identify small molecule agonists of the vitamin D receptor (VDR) signaling pathway (AID 743222; calls by dose curve)
Sequence of Vitamin D3 receptor (Homo sapiens) (P11473 whole entry, looked up): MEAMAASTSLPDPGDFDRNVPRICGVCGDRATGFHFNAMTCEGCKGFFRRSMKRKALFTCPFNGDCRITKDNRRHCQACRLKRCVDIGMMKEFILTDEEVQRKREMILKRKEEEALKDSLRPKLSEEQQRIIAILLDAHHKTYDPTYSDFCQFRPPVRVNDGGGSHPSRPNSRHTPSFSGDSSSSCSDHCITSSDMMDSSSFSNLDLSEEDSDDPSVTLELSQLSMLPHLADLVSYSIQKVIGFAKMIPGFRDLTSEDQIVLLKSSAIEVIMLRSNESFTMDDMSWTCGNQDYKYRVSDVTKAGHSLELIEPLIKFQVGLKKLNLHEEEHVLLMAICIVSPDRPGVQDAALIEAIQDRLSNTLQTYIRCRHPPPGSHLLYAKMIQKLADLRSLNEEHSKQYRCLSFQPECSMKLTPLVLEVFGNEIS
Procedure, shortened: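 Beta-lactamase reporter readout (LiveBLAzer B/G FRET, 2 h RT) in VDR-bla cells after 16 h compound treatment at 37C, 5% CO2; cells pre-incubated 4 h before pin transfer of DMSO solutions.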

[17] = biological target: Vitamin D3 receptor (Homo sapiens) (UniProt P11473); experiment: qHTS assay to identify small molecule antagonists of the vitamin D receptor (VDR) signaling pathway (AID 743223; active means well fitted inhibition curve with a large enough effect in the signal ratio in the repeat runs, not every such curve was filed as active; the % refers to the signal ratio)
Procedure, shortened: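 Quantitative HTS in VDR-bla reporter cells stimulated with 1alpha,25-dihydroxyvitamin D3, 3 nM final. Compound exposure 16 h, 37C, 5% CO2. Read-out: beta-lactamase FRET substrate fluorescence, 2 h RT.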

[18] = biological target: Peroxisome proliferator-activated receptor gamma (Homo sapiens) (UniProt P37231); experiment: qHTS assay to identify small molecule agonists of the peroxisome proliferator-activated receptor gamma (PPARg) signaling pathway (AID 743094; active means well fitted activation curve with a large enough effect in the signal ratio in the repeat runs, not every such curve was filed as active; the % refers to the signal ratio)
Sequence of Peroxisome proliferator-activated receptor gamma (Homo sapiens) (P37231 whole entry, looked up): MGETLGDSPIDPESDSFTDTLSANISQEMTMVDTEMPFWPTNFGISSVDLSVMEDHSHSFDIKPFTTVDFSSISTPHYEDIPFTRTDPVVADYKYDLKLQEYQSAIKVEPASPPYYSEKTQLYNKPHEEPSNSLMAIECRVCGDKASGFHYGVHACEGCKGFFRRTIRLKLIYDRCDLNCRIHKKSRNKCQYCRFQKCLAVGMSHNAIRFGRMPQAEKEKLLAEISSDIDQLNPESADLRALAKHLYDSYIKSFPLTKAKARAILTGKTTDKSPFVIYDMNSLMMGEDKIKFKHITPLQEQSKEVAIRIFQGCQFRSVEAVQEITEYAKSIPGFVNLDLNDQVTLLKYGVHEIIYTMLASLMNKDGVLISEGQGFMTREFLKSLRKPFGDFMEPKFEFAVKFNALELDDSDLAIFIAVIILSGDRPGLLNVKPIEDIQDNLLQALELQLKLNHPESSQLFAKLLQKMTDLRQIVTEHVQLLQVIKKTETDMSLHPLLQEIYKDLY
Procedure, shortened: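 HEK293H PPARg-bla cells, 5 h settle at 37C/5% CO2; compound (DMSO) 17 h, 37C; B/G FRET substrate 1 h RT; fluorescence intensity read-out. qHTS format.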

[19] = biological target: Peroxisome proliferator-activated receptor gamma (Homo sapiens) (UniProt P37231); experiment: qHTS assay to identify small molecule antagonists of the peroxisome proliferator-activated receptor gamma (PPARg) signaling pathway (AID 743191; calls by dose curve; further: series mostly up to about 63 µM; nearly all actives have a fitted effect of over 30% in size)
Procedure, shortened: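 Beta-lactamase reporter under UAS control in HEK293H PPARg-bla cells; compound treatment 17 h at 37C. Read-out: fluorescence intensity after 1 h room-temperature incubation with LiveBLAzer B/G FRET substrate.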

[20] = biological target: Bile acid receptor (Homo sapiens) (UniProt Q96RI1); experiment: qHTS assay to identify small molecule agonists of the farnesoid-X-receptor (FXR) signaling pathway (AID 743220; active means well fitted activation curve with a large enough effect in the signal ratio in the repeat runs, not every such curve was filed as active; the % refers to the signal ratio)
Procedure, shortened: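 FXR-UAS-bla HEK 293T cells carrying a UAS-driven beta-lactamase reporter were plated for 5 h at 37C/5% CO2, then exposed to DMSO-dissolved Tox21 10K compounds for 16 h at 37C. A LiveBLAzer B/G FRET substrate was loaded for 2 h at room temperature before fluorescence reading.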

Measured: Potency

CC1(C)C(=O)C(C)(C)C1=O
not listed: [18] | [19] | [20]
inactive: all other assays above

BrCCOc1ccccc1
not listed: [3] | [8] | [10]
inactive: all other assays above

CC(C)(C)C(=O)CCc1ccc(Cl)cc1
not listed: [3] | [7] | [10] | [13] | [20]
inactive: all other assays above

CNCCc1ccccn1
not listed: [10] | [12] | [13] | [16] | [17] | [18] | [19] | [20]
inactive: all other assays above

CC(C)(C)C(=O)NCCCC(=O)O
not listed: [5] | [13] | [15] | [18] | [19] | [20]
inactive: all other assays above

CN(C)c1ccncc1
not listed: [9] | [13] | [15] | [18] | [19] | [20]
inactive: all other assays above

CCCCCCCCS(=O)(=O)O
not listed: [10] | [12] | [16] | [18] | [19]
inactive: all other assays above

C=CCCCCCCCCCCCCCC
not listed: [3] | [5] | [13] | [20]
inactive: all other assays above

CCN1CCN(C(=O)N[C@@H](C(=O)N[C@@H]2C(=O)N3[C@@H]2SC(C)(C)[C@H]3C(=O)O)c2ccccc2)C(=O)C1=O
not listed: [3] | [5] | [20]
inactive: all other assays above

CCCCCCCCOCCC#N
not listed: [5] | [10] | [12] | [13] | [15] | [18] | [20]
inactive: all other assays above

O=C(O)CCC(=O)Nc1ccc(S(=O)(=O)Nc2nccs2)cc1
not listed: [3] | [5] | [13] | [20]
inactive: all other assays above

O=c1c(O)c(O)c1=O
not listed: [5] | [13] | [18] | [20]
inactive: all other assays above

N#Cc1ccccc1C#N
not listed: [3] | [10] | [13] | [16] | [20]
inactive: all other assays above

C=CCOC(=O)CCCCCCCC
not listed: [10] | [12] | [13] | [18] | [19]
inactive: all other assays above

CCCC(C)C(O)CC (stereo not given)
inactive: [1] | [2] | [3] | [4] | [5] | [6] | [11] | [14] | [15] | [16]

O=Cc1ccc(C(=O)O)cc1
inactive: [1] | [2] | [3] | [19] | [6] | [7] | [8] | [11] | [14]

Cc1ccc(N)nc1
not listed: [3] | [7] | [10] | [16] | [17]
inactive: all other assays above

Cc1cccc(N)n1
not listed: [3] | [5] | [11] | [12] | [17] | [20]
inactive: all other assays above
